Mdm2 MdmX PPI – inhibitors of human Mdm2-MdmX association, primary screen, cell-based, luminescence, split luciferase, SaOS-2, uHTS | SaOS-2 split-luciferase Mdm2/MdmX complementation | 3% of 330,000 active | inhibition, % at 8 µM | Protein Mdm4 (Homo sapiens) + E3 ubiquitin-protein ligase Mdm2 (Homo sapiens), …;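 active = inhibition of at least 50% at 8 µM in the primary screen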
Target sequence (O15151 whole entry, looked up): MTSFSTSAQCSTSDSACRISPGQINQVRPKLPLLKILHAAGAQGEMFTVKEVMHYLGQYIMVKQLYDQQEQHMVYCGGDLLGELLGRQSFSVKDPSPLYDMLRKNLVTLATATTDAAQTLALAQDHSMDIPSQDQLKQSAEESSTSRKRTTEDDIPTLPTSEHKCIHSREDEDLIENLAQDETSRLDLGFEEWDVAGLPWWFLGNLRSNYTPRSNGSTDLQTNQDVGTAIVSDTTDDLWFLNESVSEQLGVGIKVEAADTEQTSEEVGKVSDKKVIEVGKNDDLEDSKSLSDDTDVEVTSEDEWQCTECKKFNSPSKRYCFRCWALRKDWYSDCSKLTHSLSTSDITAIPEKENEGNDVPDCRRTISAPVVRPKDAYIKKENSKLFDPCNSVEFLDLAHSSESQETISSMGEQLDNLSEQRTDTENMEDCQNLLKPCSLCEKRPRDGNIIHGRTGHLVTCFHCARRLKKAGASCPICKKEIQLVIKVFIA
Target sequence (Q00987 whole entry, looked up): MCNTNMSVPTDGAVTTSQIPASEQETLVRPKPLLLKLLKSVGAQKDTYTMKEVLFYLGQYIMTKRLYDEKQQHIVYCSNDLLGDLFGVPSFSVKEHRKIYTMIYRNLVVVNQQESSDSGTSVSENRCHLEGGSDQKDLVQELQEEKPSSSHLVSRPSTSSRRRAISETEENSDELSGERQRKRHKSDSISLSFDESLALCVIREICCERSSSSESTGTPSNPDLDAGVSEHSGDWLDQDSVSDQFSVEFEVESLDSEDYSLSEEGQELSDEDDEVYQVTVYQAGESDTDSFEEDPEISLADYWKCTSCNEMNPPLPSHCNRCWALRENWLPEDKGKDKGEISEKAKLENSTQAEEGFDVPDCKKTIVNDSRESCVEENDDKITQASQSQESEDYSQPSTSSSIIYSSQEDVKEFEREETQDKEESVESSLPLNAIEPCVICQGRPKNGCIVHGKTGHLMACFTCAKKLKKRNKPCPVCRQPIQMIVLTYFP
CSC inhib – cancer stem cell viability inhibitors, primary screen, luminescence | cancer stem cell-like cells viability | inhibition, % at 7.5 µM | 1.1% of 300,000 active | AID 2717, 2010; in the data active = inhibition above about 75%; inconclusive = no clear call, values can overlap the other calls; tested in HMLE shEcad cells
Beta apoptosis – inhibitors of cytokine-induced beta cell apoptosis, primary screen, luminescence. INS-1E cytokine-induced death, ATP luminescence, 48 h; percent of positive-control rescue, neutral wells zero. protection from apoptosis, % (no concentration beside the values). 0.8% of 300,000 active. AID 435005, 2010;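 active = Every replicate reaches about 75%, or at least half do and their mean reaches it too, limit read from the data; inconclusive = At least half of replicates reach the limit but their mean does not; inactive = Under half of replicates reach the limit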;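 also: 0% = cytokine-treated negative control wells and 100% = positive control rescue; higher means more ATP so stronger rescue from cytokine killing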
A1 inh – caspase 3/7 activation in MEF A1-2A-BIM cells, primary screen, A1 inhibitor project, cell-based, luminescence, HTS; caspase activation, % (concentration not given with the values); Caspase-Glo 3/7 luminescence, 3 h; percent of clofoctol response, vehicle zero; AID 2462, 2010; 0.066% of 330,000 active;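 active = over half of replicate activation scores above 10%, or exactly half above 10 with the replicate mean above 10; inconclusive = replicate mean below 10 yet half the replicates above 10; inactive = over half of replicates below 10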
aSyn 5UTR inh – MLPCN primary screen, SNCA 5' untranslated region. alpha-synuclein 5'UTR reporter, inhibitor activity. inhibition, % (tested at 7.5 µM). 0.82% of 300,000 active. AID 1813, 2009; in the data active = inhibition above about 60%; inconclusive = no clear call, values can overlap the other calls;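 also: H4 neuroglioblastoma cells stably carrying SNCA 5'UTR luciferase fusion; 0% = DMSO wells and 100% = positive control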
* = called active by the depositor; ? = inconclusive; . = not tested or not shown. Sampled rows, rich in hits. Any-hit rate of the full collection: about 4.1%.

SMILES	Mdm2 MdmX PPI	CSC inhib	Beta apoptosis	A1 inh	aSyn 5UTR inh
CC(=O)Nc1cccc(NC(=O)Nc2cccc(F)c2)c1	4	-9	5	-1	-34
Cc1ccc(NN2C(=O)C=C(c3ccc(Cl)cc3)C2=O)cc1	32	62	-5	11*	-49
COC(=O)c1ccccc1-c1ccc(/C=N/NC(=O)c2cc3ccccc3o2)o1	20	.	-5	0	-20
Cc1cc(C(=O)Nc2nc3c(s2)CCCC3)cs1	-160	86*	14	-6	-52
CCCC(=O)N(Cc1cc(=O)[nH]c2ccccc12)c1ccc(C)cc1C	7	-6	7	-1	-10
O=[N+]([O-])c1cc(O)c2ncccc2c1	44	13	.	0	70*
Cc1ccc(NC(=S)NC(=O)c2ccc(F)cc2)cc1S(=O)(=O)Nc1ccccc1Cl	46	79*	0	0	5
COC(=O)c1ccc(/C=C/c2c(-c3ccsc3)sc3ccccc23)cc1	19	94*	-3	0	13
CCOc1ccc(C(=O)Oc2ccc(NC(C)=O)cc2)cc1	7	-8	-5	0	80*
Cc1cc(C)cc(C(=O)NC(=S)Nc2ccc(-c3cc4ccccc4oc3=O)cc2)c1	35	11	3	1	97*
COCCN(CC(=O)NC1CCCCC1)C(=O)/C=C/C(=O)c1ccc(OC)cc1O	.	.	.	.	79*
O=C(CSc1ccccc1F)NC(=O)c1ccccc1Br	12	-12	0	0	.
CS(=O)(=O)c1ccccc1C(=O)Nc1cccc(-c2nc3ccccc3o2)c1	-12	-7	1	0	-8
CCn1nc(C)c(CNC(=O)c2ccc(OC3CCN(Cc4ccccn4)CC3)cc2)c1C	2	-5	79*	0	1
COc1ccc(CN2CCC(C(N)=O)CC2)cc1OCc1ccccc1	16	-14	-4	0	25
Cc1ccc2sc(NC(=O)CSc3nc(C)cc(C)c3C#N)nc2c1	-58	.	5	0	-3
CCN(C(=O)COC(=O)c1cc(-c2ccc3cc(OC)ccc3c2)nc2ccccc12)C1CCS(=O)(=O)C1 (stereo not drawn)	-94	28	17	-6	67*
O=C(O)/C=C/C(=O)N1N=C(c2ccco2)CC1c1ccco1 (stereo not drawn)	6	-10	0	0	-2
CC(C)[C@H](NS(=O)(=O)c1cccc(C(F)(F)F)c1)C(=O)OCC(=O)NC(=O)NCc1ccco1	-5	2	-5	0	.
O=C1C=C(Nc2ccccc2O)c2ccccc2C1=O	34	99*	113*	-1	55
O=C(CSc1ccc2nnc(-c3ccccn3)n2n1)Nc1ccc(F)cc1F	-3	-16	-1	1	1
O=C(O)CCSc1nnc(-c2ccc3c(c2)OCO3)o1	15	2	-5	-2	67*
O=C(Nc1ccc(N2CCN(C(=O)c3ccc(Cl)cc3)CC2)cc1)c1ccc([N+](=O)[O-])o1	.	.	.	.	120*
COc1cccc(-c2sc3ccc(OC)cc3c2-c2ccc(OCCN3CCOCC3)cc2)c1	9	104*	-4	0	.
O=C(NCCc1cccs1)C(c1ccccc1)c1ccccc1	5	11	-3	0	-18
SMILES	Mdm2 MdmX PPI	CSC inhib	Beta apoptosis	A1 inh	aSyn 5UTR inh
OC1(c2ccc(Cl)cc2)CCN(Cc2cn[nH]c2-c2ccccc2)CC1	-1	.	.	0	70*
COc1ccc(S(=O)(=O)Nc2ccc(N3CCOCC3)cc2)cc1	22	5	-1	2	-10
CCCCCCCCCc1nc2sc3c(c2c(=O)n1NC(=O)c1ccc([N+](=O)[O-])cc1)CC(C)(C)OC3	37	-21	0	0	18
COc1cnc(-c2ccccn2)nc1Sc1ccccc1Cl	39	4	86*	-1	16
COc1cc(N=C2C(=O)N3c4c(cccc42)C(C)=CC3(C)C)cc(OC)c1	-1	.	.	1	-5
O=[N+]([O-])c1cccc(N/N=C/c2cc([N+](=O)[O-])ccc2O)c1	-14	1	.	0	-70
N#Cc1nc(-c2ccc(OCc3ccccc3Cl)cc2)oc1NCCCn1ccnc1	39	94*	0	0	-65
CNc1nc(-c2ccccc2)nnc1C(F)(F)F	7	-10	.	1	-18
CC(=O)c1sc(NC(=O)C2COc3ccccc3O2)nc1C (stereo not drawn)	-12	-9	3	-4	62*
CCCc1cc(=O)[nH]c(SCC(=O)Nc2ccc(N3CCCCC3)cc2)n1	-17	-2	3	1	.
COc1ccc(/C=N/NC(=O)c2nnn(-c3nonc3N)c2-c2cccs2)cc1OC	20	2	-10	1	12
O=C(Nc1cc(C(=O)N2CCN(c3ccccc3O)CC2)ccc1Cl)c1cccs1	19	-13	6	0	15
CCCCn1nc(C(=O)NCc2ccccc2CN2CCCC2)c2ccccc2c1=O	39	3	-8	0	.
COc1ccc(/C=C/c2nc3ccccc3n2C)cc1	46	88*	106*	-10	109*
O=C(O)Cc1c[nH]c2ccccc12	6	1	-1	0	31
CSCCC(NC(=O)c1ccc(Cl)cc1Cl)C(=O)NNC(=O)c1ccncc1 (stereo not drawn)	9	-6	-3	0	.
Cc1ccc(NC(=O)COC(=O)Cn2ccc(=O)[nH]c2=O)cc1C	23	-10	-5	1	.
c1ccc(Sc2ccccc2CN2CCCC2)cc1	16	-22	.	1	85*
O=C(Nc1ccccn1)c1ccc(-c2ccccc2)cc1	-94	7	-1	-8	63*
CCSc1ncc(/C=N/Nc2ccc(Cl)cc2)n1C	-193	93*	0	-1	-181
Cc1ccc(-n2nc3ccc(N)cc3n2)c(C)c1	-21	19	.	-2	66*
CCOC(=O)c1ccc(NS(=O)(=O)c2ccc3c(c2)NC(=O)CCS3)cc1	21	1	-7	1	-8
COc1ccc(CCNC(=O)c2c(C)nn(-c3ccccc3)c2Cl)cc1OC	6	2	.	-1	28
Cc1ccc(-c2csc3ncnc(NS(=O)(=O)c4ccc(Cl)cc4)c23)cc1	4	82*	5	-1	13
O=C(O)CSc1nnc(-c2cccc(S(=O)(=O)N3CCOCC3)c2)n1-c1ccc(F)cc1	5	-15	-2	0	.

Compound activity deposited in PubChem BioAssay by several laboratories.
